Assay results taken from PubChem BioAssay (NCATS).
Records with an inconclusive call do not appear. The source made the active and inactive calls. The call rests on the fitted dose curve; in most records, active means well fitted curve in the direction sought with a large enough effect; inconclusive means small, poorly fitted or top-dose-only effect, or another doubt; inactive means no such curve, though single readings can be large; an effect the other way counts as inactive or inconclusive.

How the values were obtained:
[1] = Quantitative High-Throughput drug screen in 47 multiple myeloma cell lines against the NCATS MIPE library collection: FR4_PLB cell viability assay (AID 1918924; further: nearly all actives have a fitted effect of over 35% in size; further: potency means the concentration at half of the fitted maximal effect)
Method in brief: (§1)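 Myeloma cell lines, 500 cells per well, exposed to MIPE 4.0 library compounds for 48 h at 37C, 5% CO2. Viability from ATP by CellTiter-Glo luminescence; normalised to DMSO (100%) and media-only (0%) wells.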

[2] = Quantitative High-Throughput drug screen in 47 multiple myeloma cell lines against the NCATS MIPE library collection: EJM_DSMZ cell viability assay (AID 1918926; further: nearly all actives have a fitted effect of over 30% in size; further: potency means the concentration at half of the fitted maximal effect)
Method in brief: (§2)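 Steps: seed 500 cells per well; pin-transfer MIPE 4.0 library; incubate 48 h at 37C, 5% CO2, humidified; add CellTiter-Glo, 5 min room temperature; read luminescence.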

[3] = Quantitative High-Throughput drug screen in 47 multiple myeloma cell lines against the NCATS MIPE library collection: ARP1_JJKsccF8 cell viability assay (AID 1918928; further: nearly all actives have a fitted effect of over 40% in size; further: potency means the concentration at half of the fitted maximal effect)
Method in brief: (§3)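 Myeloma cells, 500 per well, were exposed to MIPE 4.0 drugs by pin transfer for 48 h at 37 °C, 5% CO2. Viability was read as ATP luminescence with CellTiter-Glo, normalised to DMSO-only (100%) and medium-only (0%) wells.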

[4] = Quantitative High-Throughput drug screen in 47 multiple myeloma cell lines against the NCATS MIPE library collection: ARD_JJKsccE7 cell viability assay (AID 1918929; further: potency means the concentration at half of the fitted maximal effect)
Method in brief: as §2

[5] = Quantitative High-Throughput drug screen in 47 multiple myeloma cell lines against the NCATS MIPE library collection: Karpas620_DSMZ cell viability assay (AID 1918959); further: nearly all actives have a fitted effect of over 30% in size
Method in brief: as §1

[6] = Quantitative High-Throughput drug screen in 47 multiple myeloma cell lines against the NCATS MIPE library collection: KMM1_JCRB cell viability assay (AID 1918960); further: nearly all actives have a fitted effect of over 30% in size
Method in brief: as §3

[7] = Quantitative High-Throughput drug screen in 47 multiple myeloma cell lines against the NCATS MIPE library collection: JIM3_ECACC cell viability assay (AID 1918963; further: nearly all actives have a fitted effect of over 35% in size; further: potency means the concentration at half of the fitted maximal effect)
Method in brief: as §1

[8] = Quantitative High-Throughput drug screen in 47 multiple myeloma cell lines against the NCATS MIPE library collection: H1112_PLB cell viability assay (AID 1918967; further: nearly all actives have a fitted effect of over 30% in size; further: potency means the concentration at half of the fitted maximal effect)
Method in brief: as §2

[9] = Quantitative High-Throughput drug screen in 47 multiple myeloma cell lines against the NCATS MIPE library collection: Karpas25_ECACC cell viability assay (AID 1918968; further: nearly all actives have a fitted effect of over 35% in size; further: potency means the concentration at half of the fitted maximal effect)
Method in brief: as §2

[10] = Quantitative High-Throughput drug screen in 47 multiple myeloma cell lines against the NCATS MIPE library collection: Delta47_JCRB cell viability assay (AID 1918925; further: nearly all actives have a fitted effect of over 45% in size; further: potency means the concentration at half of the fitted maximal effect)
Method in brief: as §2

[11] = Quantitative High-Throughput drug screen in 47 multiple myeloma cell lines against the NCATS MIPE library collection: AMO1_DSMZ cell viability assay (AID 1918927; further: nearly all actives have a fitted effect of over 30% in size; further: potency means the concentration at half of the fitted maximal effect)
Method in brief: as §2

[12] = Quantitative High-Throughput drug screen in 47 multiple myeloma cell lines against the NCATS MIPE library collection: INA6_PLB cell viability assay (AID 1918965; further: nearly all actives have a fitted effect of over 55% in size; further: potency means the concentration at half of the fitted maximal effect)
Method in brief: as §1

[13] = Quantitative High-Throughput drug screen in 47 multiple myeloma cell lines against the NCATS MIPE library collection: Karpas417_ECACC cell viability assay (AID 1918961); details: Karpas417 myeloma viability, CellTiter-Glo ATP luminescence, 48 h; viability (% of DMSO): at 45.8 µM (top of the series); further: potency means the concentration at half of the fitted maximal effect
Method in brief: as §1

[14] = Quantitative High-Throughput drug screen in 47 multiple myeloma cell lines against the NCATS MIPE library collection: JJN3_DSMZ cell viability assay (AID 1918966; further: nearly all actives have a fitted effect of over 50% in size; further: potency means the concentration at half of the fitted maximal effect)
Method in brief: as §2

[15] = Quantitative High-Throughput drug screen in 47 multiple myeloma cell lines against the NCATS MIPE library collection: KHM11_PLB cell viability assay (AID 1918962); further: nearly all actives have a fitted effect of over 35% in size; further: potency means the concentration at half of the fitted maximal effect
Method in brief: as §1

[16] = Quantitative High-Throughput drug screen in 47 multiple myeloma cell lines against the NCATS MIPE library collection: JIM1_ECACC cell viability assay (AID 1918964)
Method in brief: as §2

CC1=C(C(=O)O)N2C(=O)[C@@H](NC(=O)C(N)c3ccccc3)[C@H]2SC1 (stereo partly drawn)
active: Potency [7] 0.0017 µM
inactive: Potency [1] | Potency [2] | Potency [3] | Potency [4] | Potency [5] | Potency [6] | Potency [8] | Potency [9]

CCN[C@H]1C[C@H](C)S(=O)(=O)c2sc(S(N)(=O)=O)cc21
inactive: Potency [1] | Potency [10] | Potency [11] | Potency [3] | Potency [6] | Potency [7] | Potency [12] | Potency [8] | Potency [9]

CC(C)(Sc1cc(C(C)(C)C)c(O)c(C(C)(C)C)c1)Sc1cc(C(C)(C)C)c(O)c(C(C)(C)C)c1
active: Potency [10] 5.26 µM
inactive: Potency [1] | Potency [11] | Potency [3] | Potency [13] | Potency [14]

CO[C@@]12[C@H](COC(N)=O)C3=C(C(=O)C(C)=C(N)C3=O)N1C[C@@H]1N[C@@H]12
active: Potency [1] 26.4 µM | Potency [10] 23.5 µM | Potency [3] 26.4 µM | Potency [15] 33.2 µM | Potency [7] 26.4 µM | Potency [12] 20.9 µM | Potency [14] 26.4 µM | Potency [8] 23.5 µM
inactive: Potency [11] | Potency [5] | Potency [6]

C#CCN[C@@H]1CCc2ccccc21
inactive: Potency [1] | Potency [10] | Potency [3] | Potency [5] | Potency [6] | Potency [13] | Potency [15] | Potency [7] | Potency [8]

CC(C)Cn1cnc2c(N)nc3ccccc3c21
active: Potency [2] 5.26 µM | Potency [11] 4.18 µM | Potency [4] 5.9 µM | Potency [14] 18.7 µM
inactive: Potency [1] | Potency [5] | Potency [7] | Potency [8] | Potency [9]

O=C(O)c1cn(C2CC2)c2cc(N3CCNCC3)c(F)cc2c1=O
inactive: Potency [1] | Potency [2] | Potency [3] | Potency [6] | Potency [7] | Potency [14] | Potency [8]

NC(=O)c1cccnc1
inactive: Potency [1] | Potency [2] | Potency [11] | Potency [3] | Potency [4] | Potency [5] | Potency [6] | Potency [13] | Potency [7] | Potency [8] | Potency [9]

CCC(=O)O[C@]1(C(=O)SCF)[C@H](C)C[C@H]2[C@@H]3C[C@H](F)C4=CC(=O)C=C[C@]4(C)[C@@]3(F)[C@@H](O)C[C@@]21C
inactive: Potency [1] | Potency [10] | Potency [11] | Potency [3] | Potency [6] | Potency [13] | Potency [7] | Potency [14]
active: Potency [8] 20.9 µM

C[C@]12C=CC(=O)C=C1CC[C@@H]1[C@@H]2C(=O)C[C@@]2(C)[C@H]1CC[C@]2(O)C(=O)CO
inactive: Potency [1] | Potency [2] | Potency [3] | Potency [6] | Potency [7] | Potency [8]

COc1c(N2CCNC(C)C2)c(F)cc2c(=O)c(C(=O)O)cn(C3CC3)c12 (stereo not drawn)
inactive: Potency [1] | Potency [2] | Potency [11] | Potency [3] | Potency [13] | Potency [15] | Potency [7] | Potency [14] | Potency [8] | Potency [9]

CNS(=O)(=O)Cc1ccc2[nH]cc(CCN(C)C)c2c1
active: viability (% of DMSO) [13] 103%
inactive: Potency [1] | Potency [2] | Potency [11] | Potency [6] | Potency [7] | Potency [8]

CC(C)(C#N)c1cc(Cn2cncn2)cc(C(C)(C)C#N)c1
active: Potency [14] 2.35 µM
inactive: Potency [1] | Potency [2] | Potency [11] | Potency [4] | Potency [6] | Potency [7] | Potency [12] | Potency [8] | Potency [9]

CN1CCCC(n2nc(Cc3ccc(Cl)cc3)c3ccccc3c2=O)CC1 (stereo not drawn)
active: Potency [1] 23.5 µM | Potency [2] 1.05 µM | Potency [3] 6.62 µM | Potency [15] 6.62 µM | Potency [7] 14.8 µM | Potency [14] 2.96 µM | Potency [8] 1.87 µM | Potency [9] 1.32 µM

O=c1cc(O)c(Cl)c[nH]1
active: Potency [11] 2.64 µM | Potency [4] 7.43 µM | Potency [13] 1.18 µM
inactive: Potency [1] | Potency [10] | Potency [3] | Potency [15] | Potency [7] | Potency [8] | Potency [9]

CC(=O)CC(c1ccccc1)c1c(O)c2ccccc2oc1=O (stereo not drawn)
inactive: Potency [1] | Potency [2] | Potency [3] | Potency [6] | Potency [15] | Potency [7] | Potency [12] | Potency [8] | Potency [9]

CCCCS(=N)(=O)CCC(N)C(=O)O (stereo not drawn)
inactive: Potency [1] | Potency [10] | Potency [11] | Potency [3] | Potency [6] | Potency [7] | Potency [14] | Potency [8] | Potency [9]

CCn1cc(C(=O)O)c(=O)c2cc(F)c(N3CCNCC3)cc21
inactive: Potency [1] | Potency [10] | Potency [5] | Potency [6] | Potency [13] | Potency [15] | Potency [7] | Potency [16] | Potency [8] | Potency [9]
active: Potency [3] 8.33 µM

NS(=O)(=O)c1cc2c(cc1Cl)NC(C(Cl)Cl)NS2(=O)=O (stereo not drawn)
inactive: Potency [1] | Potency [2] | Potency [3] | Potency [5] | Potency [6] | Potency [7] | Potency [16] | Potency [8] | Potency [9]

S=P(N1CC1)(N1CC1)N1CC1
inactive: Potency [1] | Potency [2] | Potency [3] | Potency [5] | Potency [7] | Potency [9]
active: Potency [14] 0.0118 µM

O=NN(CCCl)C(=O)NC1CCCCC1
inactive: Potency [2] | Potency [11] | Potency [3] | Potency [4] | Potency [5] | Potency [15] | Potency [7] | Potency [16] | Potency [8]

NC(=O)c1ccc2[nH]ccc2c1
inactive: Potency [10] | Potency [3] | Potency [5] | Potency [13] | Potency [7] | Potency [8] | Potency [9]

Nc1nc(N)c2nc(CNc3ccc(C(=O)NC(CCC(=O)O)C(=O)O)cc3)cnc2n1 (stereo not drawn)
active: Potency [11] 0.0235 µM | Potency [3] 0.0372 µM | Potency [7] 0.0418 µM
inactive: Potency [10] | Potency [5] | Potency [9]
